Experiment [1] in a line: qHTS assay to identify small molecule agonists of the estrogen receptor alpha (ER-alpha) signaling pathway in the presence of an antagonist - cell viability counter screen (AID 1259386). Further: series mostly up to about 92 µM; nearly all actives have a fitted effect of over 30% in size. The essentials: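 Read-out: CellTiter-Fluor fluorescence after 1hr reagent incubation, measured in the same wells as the luciferase readout. VM7Luc4E2 cells were exposed to 15 compound concentrations with 10.0nM ICI-182,780 for 22hr at 37C.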
For orientation: qHTS replaces the single test concentration by a dilution series.

The target in experiment [2] is Progesterone receptor (Homo sapiens) (UniProt P06401). In words: qHTS assay to identify small molecule agonists of the progesterone receptor (PR) signaling pathway (AID 1346784; calls by dose curve; further: nearly all actives have a fitted effect of over 30% in size). In outline:
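HEK 293T PR-UAS-bla reporter cells, 2% charcoal-stripped FBS; 6 hr settle at 37C/5% CO2, compound (DMSO) 16 hr, LiveBLAzer B/G FRET substrate 2 hr RT, fluorescence intensity read.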

A short description of experiment [3]: qHTS assay to identify small molecule antagonists of the progesterone receptor (PR) signaling pathway - cell viability counter screen (AID 1346798). Further: series mostly up to about 92 µM; nearly all actives have a fitted effect of over 50% in size. The essentials: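 Luminescence readout (CellTiter-Glo, 30 min, RT) of viability in PR-UAS-bla HEK293T cells exposed to compound and R5020 agonist for 16 hr at 37C, 5% CO2; run in the same wells as the beta-lactamase reporter read.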

Experiment [4] in a line: qHTS assay to identify small molecule agonists of the progesterone receptor (PR) signaling pathway - cell viability counter screen (AID 1346799; calls by dose curve; further: nearly all actives have a fitted effect of over 45% in size; further: potency means the concentration at half of the fitted maximal effect). The essentials:
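HEK293T PR-UAS-bla, 3,000 cells/well, 2% charcoal-stripped FBS; 6 h settle, compound 16 h at 37C/5% CO2; LiveBLAzer 2 h RT, then CellTiter-Glo 30 min RT, luminescence read.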

Experiment [5] can be described thus: qHTS assay to identify small molecule antagonists of the TGF-beta/Smad signaling pathway - cell viability counter screen (AID 1346824). Further: nearly all actives have a fitted effect of over 50% in size. The essentials:
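Cytotoxicity counter-screen run in the same wells as the beta-lactamase Smad reporter read: CellTiter-Glo luminescence after 30 min at room temperature. HEK 293T SBE-bla cells had 5 hr compound exposure at 37 C with TGF-beta1 (0.25 ng/mL stock).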

A short description of experiment [6]: qHTS assay to identify small molecule agonists of the TGF-beta/Smad signaling pathway - cell viability counter screen (AID 1346829). Further: top concentration of the series differs between compounds; nearly all actives have a fitted effect of over 45% in size. In outline: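 Same-well cytotoxicity: CellTiter-Glo added after the 2 hr room-temperature beta-lactamase substrate step, luminescence measured 30 min later; cells had 5 hr of compound at 37 C.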
Experiment [7] can be described thus: qHTS assay to identify small molecule agonists of the TGF-beta/Smad signaling pathway (AID 1346859; active means well fitted activation curve with a large enough effect in the signal ratio in the repeat runs, not every such curve was filed as active; the % refers to the signal ratio; further: series mostly up to about 77 µM). The essentials:
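Read-out: fluorescence at 460 and 530 nm (405 nm excitation) after a 2 hr room-temperature incubation with beta-lactamase FRET substrate. SBE-bla HEK 293T cells had been treated with test compounds for 5 hr at 37 C.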

Experiment [8] is described as follows: Human pregnane X receptor (PXR) small molecule agonists, qHTS cell viability counter screen (AID 1346977). Further: nearly all actives have a fitted effect of over 50% in size. Further: potency means the concentration at half of the fitted maximal effect. In outline: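 Fluorescence read-out (CellTiter-Fluor) of viability in PXR-Luc HepG2 cells, multiplexed with the luciferase agonist read. Compounds in DMSO added after 5hr plating; 24hr total exposure at 37C, 5% CO2.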
Experiment [9] can be described thus: Caspase-3/7 induction in HepG2 cells by small molecules, qHTS assay (AID 1346978). Further: nearly all actives have a fitted effect of over 15% in size. Further: potency means the concentration at half of the fitted maximal effect. In outline:
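Caspase-3/7 induction was measured by Caspase-Glo 3/7 luminescence (30 min, room temperature) after a 17 hr compound exposure of wild-type HepG2 cells seeded at 2,000 per well and pre-incubated 5 hr.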

Experiment [10] in a line: Caspase-3/7 induction in CHO-K1 cells by small molecules, qHTS assay (AID 1346980). Further: nearly all actives have a fitted effect of over 15% in size. Further: potency means the concentration at half of the fitted maximal effect. The essentials:
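Luminescent Caspase-Glo 3/7 read (30min, room temperature) quantified apoptosis induction. Cells were wild-type CHO-K1, treated with compound for 17hr at 37 C and 5% CO2.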

Experiment [11] in a line: Caspase-3/7 induction in HepG2 cells by small molecules, qHTS cell viability counter screen (AID 1346981). Further: nearly all actives have a fitted effect of over 30% in size. Further: potency means the concentration at half of the fitted maximal effect. In outline: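 Fluorescence read-out of live-cell protease activity (CellTiter-Fluor) after 1 hr with reagent. This was measured in the same wells as the caspase-3/7 luminescence, on HepG2 cells exposed to DMSO-dissolved compounds for 16 hr at 37 C.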
In experiment [12] the target is Thyrotropin-releasing hormone receptor (Homo sapiens) (UniProt P34981). The experiment in a line: qHTS assay to identify small molecule agonists of the thyrotropin-releasing hormone receptor (TRHR) signaling pathway (AID 1346891; calls by dose curve;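 further: HEK293 cells expressing TRHR with calcium dye readout; series mostly up to about 58 µM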). In outline: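 HEK293/TRHR cells, 1500 per well, 18 h 37 °C; Ca dye 2 h 37 °C; pin-tool compound addition (agonist mode); kinetic fluorescence 3 min, 1 s reads; 15 concentrations, triplicate.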
Sequence of Thyrotropin-releasing hormone receptor (Homo sapiens) (P34981 whole entry, looked up): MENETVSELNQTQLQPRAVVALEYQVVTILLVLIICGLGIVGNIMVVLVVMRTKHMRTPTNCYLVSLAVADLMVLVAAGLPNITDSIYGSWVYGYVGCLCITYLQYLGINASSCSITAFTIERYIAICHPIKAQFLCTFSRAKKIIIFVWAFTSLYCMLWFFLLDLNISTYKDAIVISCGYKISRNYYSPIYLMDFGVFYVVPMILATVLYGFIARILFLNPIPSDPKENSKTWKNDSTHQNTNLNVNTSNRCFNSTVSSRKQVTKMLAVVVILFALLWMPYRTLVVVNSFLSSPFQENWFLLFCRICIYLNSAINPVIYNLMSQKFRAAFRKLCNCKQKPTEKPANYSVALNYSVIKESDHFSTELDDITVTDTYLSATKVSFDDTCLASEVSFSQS

Experiment [13] can be described thus: Caspase-3/7 induction in CHO-K1 cells by small molecules, qHTS cell viability counter screen (AID 1346979). Further: potency means the concentration at half of the fitted maximal effect; nearly all actives have a fitted effect of over 35% in size. In outline: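 CHO-K1 wt, 1,500 cells/well; 5hr pre-incubation 37C/5% CO2; compound pin transfer (DMSO); 16hr exposure; CellTiter-Fluor added, 1hr, fluorescence read.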
Experiment [14] has as its target Nuclear receptor subfamily 1 group I member 2 (Homo sapiens) (UniProt O75469). The experiment in a line: Human pregnane X receptor (PXR) small molecule agonists, qHTS assay (AID 1346982). Further: nearly all actives have a fitted effect of over 35% in size. Further: potency means the concentration at half of the fitted maximal effect. In outline: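 HepG2 PXR-Luc reporter line, 5% charcoal-stripped FBS; 5 hr pre-incubation, compound (DMSO) 24 hr at 37 C/5% CO2; ONE-Glo 30 min RT; luminescence read-out.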
Experiment [15] addresses Thyrotropin-releasing hormone receptor (Homo sapiens) (UniProt P34981). In words: qHTS assay to identify small molecule antagonists of the thyrotropin-releasing hormone receptor (TRHR) signaling pathway (AID 1346877; active means well fitted inhibition curve with a large enough effect in the repeat runs, not every such curve was filed as active; further: series mostly up to about 51 µM). The essentials: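 HEK293/TRHR cells, 18 h, 37 °C; Ca2+ dye 2 h; cpd 5 min RT; TRH 1 nM final; fluorescence read 3 min, 1 s intervals; 15 concs, triplicate.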

Experiment [16] concerns the target Progesterone receptor (Homo sapiens) (UniProt P06401). In words: qHTS assay to identify small molecule antagonists of the progesterone receptor (PR) signaling pathway (AID 1346795; active means well fitted inhibition curve with a large enough effect in the signal ratio in the repeat runs, not every such curve was filed as active; the % refers to the signal ratio; further: potency means the concentration at half of the fitted maximal effect). The essentials:
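Beta-lactamase reporter, HEK293T PR-UAS-bla line; 2% charcoal-stripped FBS; 6 hr pre-incubation, 37C/5% CO2. Compound + R5020 1 nM final, 16 hr. LiveBLAzer B/G FRET substrate, 2 hr RT; fluorescence intensity read.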

Experiment [17] addresses Nuclear receptor subfamily 1 group I member 2 (Rattus norvegicus) (UniProt Q9R1A7). In words: Rat pregnane X receptor (rPXR) activation by small molecules, qHTS assay (AID 1346983). Further: potency means the concentration at half of the fitted maximal effect; nearly all actives have a fitted effect of over 20% in size. To be noted: rPXR luciferase reporter cells, One-Glo luminescence, 24 h; max activation: hits give high values. The essentials:
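Luminescent readout (One-Glo luciferase, 30 min room temperature) followed 24 hr compound treatment at 37 C of rPXR cells plated 2,000 per well and preincubated 5hr; qHTS format with compounds delivered in DMSO.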

Experiment [18] deals with Nuclear receptor subfamily 1 group I member 2 (Homo sapiens) (UniProt O75469). The experiment in a line: CYP3A4 induction through human pregnane X receptor (PXR) by small molecules, qHTS assay (AID 1346984). Further: nearly all actives have a fitted effect of over 40% in size. In outline: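 HepG2-derived DPX-2 line carrying PXR plus a CYP3A4-promoter luciferase reporter; cells plated 5 hr, compound-exposed 24 hr at 37C. CYP3A4 activity probed with 3uM (final) Luciferin-IPA for 3hr, then luciferase read after One-Glo.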
Sequence of Nuclear receptor subfamily 1 group I member 2 (Homo sapiens) (O75469 whole entry, looked up): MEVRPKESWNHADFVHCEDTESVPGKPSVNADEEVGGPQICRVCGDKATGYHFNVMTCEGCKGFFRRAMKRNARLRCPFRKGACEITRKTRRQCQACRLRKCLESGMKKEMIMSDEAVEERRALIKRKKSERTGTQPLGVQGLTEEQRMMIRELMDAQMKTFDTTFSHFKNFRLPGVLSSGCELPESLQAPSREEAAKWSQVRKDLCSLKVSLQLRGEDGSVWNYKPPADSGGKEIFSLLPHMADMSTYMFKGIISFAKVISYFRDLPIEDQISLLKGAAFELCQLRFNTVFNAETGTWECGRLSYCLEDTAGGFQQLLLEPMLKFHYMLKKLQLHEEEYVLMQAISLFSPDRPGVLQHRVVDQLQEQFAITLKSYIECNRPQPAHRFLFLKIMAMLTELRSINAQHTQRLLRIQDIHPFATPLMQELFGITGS

Experiment [19] shares this target. In words: Human pregnane X receptor (PXR) activation by small molecules, qHTS assay (AID 1346985). Further: potency means the concentration at half of the fitted maximal effect; nearly all actives have a fitted effect of over 40% in size. The essentials: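 DPX-2 cells (HepG2 co-transfected with a PXR response element and a CYP3A4-promoter luciferase construct) were seeded at 2,000 per well, rested 5 hr at 37C, then exposed to DMSO-dissolved compounds for 24 hr. Activation was read as luciferase luminescence.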

The text below walks through data of PubChem BioAssay (Tox21).

Each structure is given as a SMILES string. Values without a mark were called inactive. Records with an inconclusive call do not appear. Active and inactive are the calls of the source. Unless noted, the call rests on the fitted dose curve; in most records, active means well fitted curve in the direction sought with a large enough effect in the repeat runs; inconclusive means weak or mixed curves; inactive means no such curve, though single readings can be large; an effect the other way counts as inactive or inconclusive.

Sequence of Progesterone receptor (Homo sapiens) (P06401 whole entry, looked up): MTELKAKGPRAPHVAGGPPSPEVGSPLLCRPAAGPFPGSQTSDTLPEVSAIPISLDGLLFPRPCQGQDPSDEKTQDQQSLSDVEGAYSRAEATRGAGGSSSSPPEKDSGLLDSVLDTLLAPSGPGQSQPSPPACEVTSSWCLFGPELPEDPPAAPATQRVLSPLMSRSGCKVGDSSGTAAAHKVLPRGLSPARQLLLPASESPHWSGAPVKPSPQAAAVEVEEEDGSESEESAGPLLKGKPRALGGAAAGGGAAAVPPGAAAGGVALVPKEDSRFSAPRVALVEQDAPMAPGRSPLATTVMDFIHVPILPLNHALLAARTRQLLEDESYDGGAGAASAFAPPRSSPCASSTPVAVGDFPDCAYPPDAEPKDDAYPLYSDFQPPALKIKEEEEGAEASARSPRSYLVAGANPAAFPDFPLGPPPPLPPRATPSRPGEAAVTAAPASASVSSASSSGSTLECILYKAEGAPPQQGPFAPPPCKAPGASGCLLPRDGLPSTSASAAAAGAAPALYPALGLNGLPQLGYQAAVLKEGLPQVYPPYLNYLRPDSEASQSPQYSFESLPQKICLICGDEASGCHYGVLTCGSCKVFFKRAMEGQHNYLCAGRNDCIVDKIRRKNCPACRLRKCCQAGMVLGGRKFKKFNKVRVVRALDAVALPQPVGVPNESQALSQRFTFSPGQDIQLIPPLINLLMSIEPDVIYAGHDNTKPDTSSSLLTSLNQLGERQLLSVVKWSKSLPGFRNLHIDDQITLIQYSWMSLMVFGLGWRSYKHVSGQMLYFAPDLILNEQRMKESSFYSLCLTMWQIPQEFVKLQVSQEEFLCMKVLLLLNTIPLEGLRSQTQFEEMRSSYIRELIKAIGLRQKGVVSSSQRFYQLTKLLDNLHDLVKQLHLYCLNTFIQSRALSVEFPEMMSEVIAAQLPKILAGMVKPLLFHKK
Sequence of Nuclear receptor subfamily 1 group I member 2 (Rattus norvegicus) (Q9R1A7 whole entry, looked up): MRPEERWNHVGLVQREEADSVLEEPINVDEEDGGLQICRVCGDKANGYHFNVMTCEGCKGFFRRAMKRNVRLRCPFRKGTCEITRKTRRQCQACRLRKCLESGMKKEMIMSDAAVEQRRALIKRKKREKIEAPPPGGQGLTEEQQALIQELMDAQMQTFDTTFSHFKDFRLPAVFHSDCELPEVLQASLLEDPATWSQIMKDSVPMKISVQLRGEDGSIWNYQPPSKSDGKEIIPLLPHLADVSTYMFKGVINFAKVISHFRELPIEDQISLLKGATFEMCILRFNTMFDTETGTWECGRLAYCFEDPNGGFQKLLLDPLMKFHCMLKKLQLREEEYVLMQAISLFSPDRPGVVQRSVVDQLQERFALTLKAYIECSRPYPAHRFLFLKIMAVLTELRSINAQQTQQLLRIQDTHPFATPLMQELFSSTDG

In the case of `O=NN1CCNCC1`, the Potency result in experiment [1], in experiment [2], in experiment [3], in experiment [4], in experiment [5] and in experiment [6] was “inactive” in each case. Further, the Potency result in [8], in experiment [9], in experiment [10] and in experiment [11] was “inactive” in each case. The compound was classed as inactive in experiment [7].
With `C/C(=C\c1ccccc1)[N+](=O)[O-]`, the Potency in [4] was 68.6 µM (active); in experiment [8] it was 43.3 µM (active); in experiment [13], 10.9 µM (active); in experiment [11], 68.6 µM (active); in experiment [14] it was 24.3 µM (active). Also, the Potency entry in experiment [5], in experiment [6], in experiment [12] and in experiment [10] was “inactive” throughout.
For `CCC(C)(NC(=O)c1cc(Cl)c(C)c(Cl)c1)C(=O)CCl` (stereo not drawn), the Potency entry in experiment [1], in experiment [2], in [3], in [4], in experiment [5] and in experiment [15] was “inactive” in each case. The Potency result in [12] is “inactive”. The Potency in [9] is 61.5 µM (active); in experiment [13], 24.5 µM (active); in [10], 21.8 µM (active).
As to `OC(c1ccc(Cl)cc1)(c1ccc(Cl)cc1)c1cccnc1`, the Potency result in [1], in experiment [2], in experiment [5], in experiment [12], in experiment [9] and in experiment [10] was “inactive” throughout. In experiment [11], the Potency entry is “inactive”. Moreover, the Potency was 17.2 µM (active) in experiment [16], 61.1 µM (active) in experiment [13] and 61.1 µM (active) in experiment [14]. Besides, the outcome in [7] was inactive.
Take `CCCC(Cn1cncn1)c1ccc(Cl)cc1Cl` (stereo not drawn): the Potency result in experiment [1], in experiment [2], in experiment [5], in [6], in [15] and in experiment [12] was “inactive” each time. Also, the Potency entry in experiment [9] and in experiment [10] was “inactive” in each case. Also, the outcome in [7] was inactive. The Potency in [14] was 24.3 µM (active).
Consider `COP(=O)(OC)O/C(=C/Cl)c1cc(Cl)c(Cl)cc1Cl`, for which the Potency entry in experiment [1], in [3], in experiment [4], in [5], in experiment [6] and in experiment [15] was “inactive” in each case. In addition, the Potency result in experiment [12], in [8], in [9], in experiment [10] and in experiment [11] was “inactive” in each case. Further, the Potency in experiment [16] is 14.5 µM (active); in experiment [14], 72.4 µM (active). Further, the result in experiment [7] was inactive.
`CN1C[C@H](CNC(=O)OCc2ccccc2)C[C@@H]2c3cccc4c3c(cn4C)C[C@H]21`: the Potency entry in [1], in experiment [2], in [16], in experiment [5], in experiment [6] and in experiment [12] was “inactive” in each case. Also, the Potency entry in experiment [9], in experiment [10], in experiment [11] and in [14] was “inactive” each time. Further, the result in experiment [7] was inactive. Further, the Potency in [8] is 26.6 µM (active).
On to `CCOP(=O)(OCC)O/C(=C/Cl)c1ccc(Cl)cc1Cl`, for which the Potency entry in [1], in [2], in experiment [5], in [15], in experiment [9] and in [10] was “inactive” in each case. In experiment [18], the Potency entry is “inactive”. Further, the Potency was 10.9 µM (active) in experiment [16], 14.1 µM (active) in experiment [17] and 3.98 µM (active) in experiment [19]. Further, the compound was classed as inactive in experiment [7].
